Potency and affinity values are given separately. Inconclusive results are not listed. Activity calls are given as the source filed them. Unless noted, no rule for the calls is given here.
How the values were obtained:
[1] = RMG-1 ovarian cancer cell viability loss – cherry-pick, dose response (AID 687029;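 active = signal drop whose fitted half-maximal concentration is at most twice the top valid dose, in every test run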;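 also: cells exposed to compound for 96 hours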)
[2] = IOSE-T80 viability loss, PAX8-independent line – cell-based, cherry-pick, selectivity assay for PAX8 inhibitor project, dose response (AID 687032;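 active = fitted half-maximal concentration for viability loss no higher than twice the top valid dose, in every repeat run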;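 also: cells exposed to compound for 96 h before reading; 0% = neutral control wells and -100% = 2 µM mitoxantrone kill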)
[3] = CMV-driven luciferase expression suppression in HEK293 – cell-based, luminescence, dry powder, counter-screen for Pax8 inhibitor project, dose response (AID 743020;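 active = signal-lowering compounds whose fitted half-maximal concentration is at or below twice the top tested dose in every run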;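 also: HEK293 cells stably expressing the CMV luciferase reporter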)
[4] = general cell-killing toxicity readout – plate reader, dry powder samples, cytotoxicity control for PAX8 inhibitor project, dose response (AID 743021)
[5] = IGROV1 cell killing – plate reader, dry powder samples, PAX8 inhibitor project, dose response (AID 743043);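 also: more negative means fewer viable cells or more cytotoxicity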
[6] = OVCAR-3 cell viability loss – plate reader, dry powder samples, PAX8 inhibitor project, dose response (AID 743044); conditions: max activity: at 35 µM, active compounds read low unless noted
[7] = toxicity toward immortalized ovarian surface epithelium – cell-based, plate reader, dry powder samples, cytotoxicity control for PAX8 inhibitor project, dose response (AID 743045);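 also: 0% = neutral control median and -100% = positive control median; more negative values mean more cell killing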
[8] = A2780 cell killing – plate reader, dry powder samples, cytotoxicity control, dose response (AID 743046);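 also: 0% = neutral control wells and -100% = cytotoxic reference compound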
[9] = OVCAR8 cell viability loss – plate reader, dry powder samples, PAX8 project, dose response (AID 743197)

Measured: max activity

Cc1cccc(-c2ccc([C@H]3[C@H](CO)N4CCCCN(S(=O)(=O)c5ccccc5C)C[C@@H]34)cc2)c1
inactive: [1] | [2] | [3] | [4] | [5] | [6] -11.5% | [7] | [8] | [9]

C[C@@H]1CN([C@H](C)CO)C(=O)c2cc(NC(=O)Nc3ccc(F)cc3)ccc2O[C@@H](C)CCCCO[C@H]1CN(C)C(=O)Nc1ccc(F)cc1
inactive: [1] | [2] | [3] | [4] | [5] | [6] 13.6% | [7] | [8] | [9]

C[C@@H]1CN([C@H](C)CO)C(=O)c2cc(NC(=O)Nc3ccc(C(F)(F)F)cc3)ccc2O[C@@H](C)CCCCO[C@H]1CN(C)C(=O)Nc1ccc(F)cc1
inactive: [1] | [2] | [3] | [4] | [5] | [6] -1.73% | [7] | [8] | [9]

Cc1noc(C)c1S(=O)(=O)N(C)C[C@H]1OCCCC[C@@H](C)Oc2ccc(NS(=O)(=O)c3ccc(Cl)cc3)cc2C(=O)N([C@@H](C)CO)C[C@H]1C
inactive: [1] | [2] | [3] | [4] | [5] | [6] -28.8% [at 2.1 µM, active compounds read low] | [7] | [9]

CCSCCc1nnc(NC(=O)Nc2cccc(C(F)(F)F)c2)s1
not listed: [6] | [8] | [9]
inactive: all other assays above

C[C@@H]1CCCCO[C@@H](CN(C)C(=O)Cc2ccccc2)[C@@H](C)CN([C@@H](C)CO)C(=O)c2cc(NC(=O)Nc3ccc(C(F)(F)F)cc3)ccc2O1
inactive: [1] | [2] | [3] | [4] | [5] | [6] -12.2% [at 16 µM, active compounds read low] | [7] | [8] | [9]

C[C@@H]1CCCCO[C@H](CN(C)S(=O)(=O)c2ccccc2)[C@H](C)CN([C@@H](C)CO)C(=O)c2cc(NS(=O)(=O)c3ccc(Cl)cc3)ccc2O1
not listed: [6] | [8] | [9]
inactive: all other assays above

C[C@@H]1CN([C@@H](C)CO)C(=O)c2cccc(NC(=O)c3ccncc3)c2O[C@@H]1CN(C)S(=O)(=O)c1cccs1
inactive: [1] | [2] | [3] | [4] | [5] | [6] 14.9% [at 2.1 µM, active compounds read low] | [7] | [9]

C[C@H]1CCCCO[C@@H](CN(C)S(=O)(=O)c2cccs2)[C@@H](C)CN([C@@H](C)CO)C(=O)c2cc(NS(=O)(=O)c3ccc(Cl)cc3)ccc2O1
not listed: [6] | [8] | [9]
inactive: all other assays above

COc1ccccc1-c1ccc2c(c1)[C@H]1[C@H](CCN1C(=O)C1CCCCC1)[C@@H](CO)N2
not listed: [6] | [8] | [9]
inactive: all other assays above

CO[C@H]1CN(C)C(=O)c2cc(NC(=O)c3ccc(-c4ccccc4)cc3)ccc2OC[C@@H](C)NC[C@@H]1C
not listed: [6] | [8] | [9]
inactive: all other assays above

C[C@H]1CCCCO[C@H](CN(C)S(=O)(=O)c2ccc(F)cc2)[C@@H](C)CN([C@@H](C)CO)C(=O)c2cc(NS(=O)(=O)c3ccc(Cl)cc3)ccc2O1
not listed: [6] | [9]
inactive: all other assays above

Cc1ccc(S(=O)(=O)Nc2ccc3c(c2)C(=O)N([C@H](C)CO)C[C@H](C)[C@@H](CN(C)S(=O)(=O)c2ccc(Cl)cc2)OCCCC[C@H](C)O3)cc1
not listed: [6] | [8] | [9]
inactive: all other assays above

C[C@@H]1CCCCO[C@@H](CN(C)Cc2ccc(C(F)(F)F)cc2)[C@H](C)CN([C@H](C)CO)C(=O)c2cc(NC(=O)Nc3ccccc3)ccc2O1
not listed: [6] | [8] | [9]
inactive: all other assays above

C[C@@H]1CCCCO[C@@H](CN(C)C(=O)NC2CCCCC2)[C@H](C)CN([C@@H](C)CO)C(=O)c2cc(NC(=O)Nc3ccc(C(F)(F)F)cc3)ccc2O1
not listed: [6] | [8] | [9]
inactive: all other assays above

C[C@@H]1CCCCO[C@H](CN(C)S(=O)(=O)c2ccc(Cl)cc2)[C@@H](C)CN([C@@H](C)CO)C(=O)c2cc(NS(=O)(=O)c3ccc(F)cc3)ccc2O1
not listed: [6] | [8] | [9]
inactive: all other assays above

COc1ccc(S(=O)(=O)Nc2ccc3c(c2)CC(=O)N([C@@H](C)CO)C[C@@H](C)[C@H](CN(C)Cc2ccc(C(F)(F)F)cc2)O3)cc1
not listed: [6] | [9]
inactive: all other assays above

C[C@H](CO)N1C[C@H](C)[C@H](CN(C)Cc2ccc(C(F)(F)F)cc2)OCCCC[C@H](C)Oc2ccc(NC(=O)NC3CCCCC3)cc2C1=O
not listed: [6] | [9]
inactive: all other assays above

C[C@H]1CN([C@@H](C)CO)S(=O)(=O)c2ccc(C#Cc3ccncc3)cc2O[C@H]1CN(C)C(=O)C1CCCCC1
not listed: [6] | [9]
inactive: all other assays above

C[C@@H]1CN([C@H](C)CO)C(=O)c2cc(NC(=O)Nc3ccc(C(F)(F)F)cc3)ccc2O[C@@H](C)CCCCO[C@@H]1CN(C)Cc1ccc(Cl)c(Cl)c1
not listed: [6] | [8] | [9]
inactive: all other assays above

C[C@@H]1CN([C@H](C)CO)C(=O)c2cc(NC(=O)Nc3ccc(C(F)(F)F)cc3)ccc2O[C@@H](C)CCCCO[C@H]1CN(C)S(=O)(=O)c1ccc(Cl)cc1
not listed: [6] | [9]
inactive: all other assays above

C[C@@H]1CN([C@H](C)CO)C(=O)c2cc(NC(=O)c3ccccc3)ccc2O[C@@H](C)CCCCO[C@@H]1CN(C)Cc1ccc(C(F)(F)F)cc1
not listed: [6] | [9]
inactive: all other assays above

C[C@@H]1CCCCO[C@@H](CN(C)Cc2ccc(Cl)c(Cl)c2)[C@H](C)CN([C@H](C)CO)C(=O)c2cc(NC(=O)c3ccccc3)ccc2O1
not listed: [6] | [8] | [9]
inactive: all other assays above

C[C@@H]1CN([C@H](C)CO)C(=O)c2cc(NC(=O)Nc3ccc(C(F)(F)F)cc3)ccc2O[C@@H](C)CCCCO[C@H]1CN(C)C(=O)NC1CCCCC1
not listed: [6] | [9]
inactive: all other assays above

C[C@@H]1CN([C@H](C)CO)C(=O)c2cc(NC(=O)Nc3ccccc3)ccc2O[C@@H](C)CCCCO[C@H]1CN(C)C(=O)Nc1ccc(C(F)(F)F)cc1
not listed: [6] | [9]
inactive: all other assays above

C[C@@H]1CN([C@H](C)CO)C(=O)c2cc(NS(=O)(=O)c3ccc(F)cc3)ccc2O[C@@H](C)CCCCO[C@H]1CN(C)S(=O)(=O)c1ccc(Cl)cc1
not listed: [6] | [8] | [9]
inactive: all other assays above

C[C@@H]1CN([C@H](C)CO)C(=O)c2cc(NS(=O)(=O)c3ccc(F)cc3)ccc2O[C@@H](C)CCCCO[C@@H]1CN(C)CC1CCCCC1
not listed: [6] | [8] | [9]
inactive: all other assays above

O=C(Nc1ccc(C(F)(F)F)cc1)Nc1ccc2c(c1)[C@H]1C[C@@H](CC(=O)N3CCc4ccccc4C3)O[C@@H](CO)[C@H]1O2
not listed: [6] | [9]
inactive: all other assays above

C[C@H](CO)N1C[C@H](C)[C@@H](CN(C)Cc2ccc(C(F)(F)F)cc2)OCCCC[C@H](C)Oc2ccc(NC(=O)Nc3ccc(F)cc3)cc2C1=O
not listed: [6] | [8] | [9]
inactive: all other assays above

C[C@@H]1CN([C@H](C)CO)C(=O)c2cc(NS(=O)(=O)c3ccccc3)ccc2O[C@@H](C)CCCCO[C@@H]1CN(C)CC1CCCCC1
not listed: [6] | [9]
inactive: all other assays above

— PubChem BioAssay
